This is a sample that favours compounds with a hit; in the whole collection about 0.87% have one here.
NOD2-RIPK2 inh = blocks binding of human NOD2 to RIPK2; O43353; CHO BLA complementation NOD2-RIPK2, CCF4 ratio; inhibition, % at 4.98 µM; 360,000 tested, 0.38% active; AID 624267; in the data active means inhibition above about 21%
IDE cell activ = boosts human insulin-degrading enzyme activity in HEK cells; 340,000 tested, 0.073% active; P14735; AID 493087; activation, % at 5.96 µM; FAbeta-B cleavage, fluorescence polarization; 0% vehicle, 100% cell-free pure enzyme wells;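 active means activation above the mean of all tested compounds plus 3 SD, set per screening campaign, cut at about 17% in these data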
TLR4 MyD88 comp = inhibitors of human TLR4-MyD88 binding. HeLa CL3-4 TLR4/MyD88 BLA complementation, FRET ratio. inhibition, % at 8.4 µM. 200,000 tested, 0.18% active. AID 861; in the data active means inhibition above about 25%
TLR9-MyD88 inh = TLR9-MyD88 interaction inhibition; CHO BLA complementation TLR9-MyD88, CCF4 FRET ratio; AID 504734; inhibition, % at 4.98 µM; 340,000 tested, 0.21% active; Q9NR96+Q99836;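 active means inhibition above the mean over all tested compounds plus 3 SD, cut at about 21% in these data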
IDE inh = cellular human IDE inhibition; P14735; HEK cells, FAbetaB cleavage, fluorescence polarization; inhibition, % at 5.59 µM; 320,000 tested, 0.41% active; AID 434962;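 active means percent inhibition above the average of all tested compounds plus 3 SD, set per screening campaign, cut at about 16% in these data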;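 further: IDE supplied by intact live HEK cells; FP after avidin binding of uncleaved biotin substrate so inhibition keeps polarization high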
NOD2 RIPK2 conf = NOD2-RIPK2 interaction inhibition confirmed; CHO cells, NOD2-RIPK2 BLA complementation, CCF4 FRET; inhibition, % at 4.98 µM; shares compounds with NOD2-RIPK2 inh; 1,200 tested, 70% active;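 active means mean inhibition across replicates above a set limit taken from the earlier primary screen, cut at about 21% in these data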
BLA counter = hits BLA reporter in NOD2-RIPK2 inhibitor counterscreen | shares compounds with NOD2-RIPK2 inh | CHO BLA reporter, CCF4 FRET ratio | inhibition, % at 4.98 µM | 1,200 tested, 57% active | AID 624371;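 active means mean inhibition above the low-control mean inhibition plus three low-control SD, cut at about 11% in these data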
A number is an active result; - = inactive; . = not tested or not shown.

SMILES	NOD2-RIPK2 inh	IDE cell activ	TLR4 MyD88 comp	TLR9-MyD88 inh	IDE inh	NOD2 RIPK2 conf	BLA counter
CCCN1C(=O)S/C(=C\c2ccc(N3CCOCC3)o2)C1=O	25	-	-	-	-	-	-
CCc1ccc(-c2nc(CS(=O)CC(=O)NC3CC3)c(C)o2)cc1 (configuration not stated)	-	-	.	-	-	.	.
CCC(=O)Oc1ccc2c(c1)O/C(=C\c1ccco1)C2=O	44	.	.	.	-	56	61
Cc1ccc(-c2nnn(CC(=O)Nc3ccccc3N3CCOCC3)n2)cc1	21	-	-	-	-	-	-
CN(C)c1ccc(C(CNS(=O)(=O)c2ccc([N+](=O)[O-])cc2)N2CCOCC2)cc1 (configuration not stated)	-	-	.	-	-	.	.
O=C(Cc1ccc([N+](=O)[O-])cc1)NNC(=O)c1ccc2c(c1)OCO2	-	-	.	-	.	.	.
CC1CCN(Cc2cc(=O)oc3cc(O)c(Cl)cc23)CC1	31.1	-	.	-	-	32.5	49.5
Cc1c2cnn(CC(=O)Nc3c(F)c(F)cc(F)c3F)c(=O)c2c(C)n1Cc1ccccc1F	23.7	-	-	-	-	-	-
O=C1c2cccc3cc([N+](=O)[O-])cc(c23)C(=O)N1CC1CCCO1 (configuration not stated)	24	-	.	-	-	-	-
Fc1ccc(C2CC(c3ccco3)=NN2c2ccccc2)cc1 (configuration not stated)	-	-	-	-	-	.	.
C(=Cc1c[nH]c2ccccc12)c1nccc2ccccc12	-	-	.	-	.	.	.
O=C1NC(=S)S/C1=C\c1cc(Cl)cc(Cl)c1O	-	-	.	-	.	.	.
N#CC(=C1C=C(Br)C(=NO)C=C1Cl)c1cccc2ccccc12	41	.	.	-	.	58	30
CC(C)N(CCNC(=O)c1ccc(CS(=O)(=O)c2c(Cl)cccc2Cl)o1)Cc1ccccc1	-	-	.	-	-	.	.
Cc1ccc(-c2n[nH]c(=O)c3ccccc23)cc1S(=O)(=O)NCC1CCCO1 (configuration not stated)	-	-	.	-	-	.	.
COc1cc(OC)c(OC)cc1/C=C/C(=O)c1ccc(NS(=O)(=O)c2ccc(C)cc2)cc1	34	-	-	-	-	34	40
CN1C=CC(=O)[C@@H](OC(=O)Nc2ccc(Br)cc2)[C@H]1c1ccccc1Br	22.8	-	.	-	.	-	-
CCOC(=O)N1CCN(C(=O)c2cc3c(s2)-c2ccc(Cl)cc2S(=O)(=O)C3)CC1	-	-	-	-	-	.	.
CC(NCc1ccc(OCc2ccc(Cl)cc2)cc1)C(O)c1ccccc1 (configuration not stated)	23.0	-	-	-	-	-	-
Cc1cc(C)c(S(=O)(=O)N(C)c2ccccc2)c(C)c1	33.8	-	-	-	-	-	-
CCOC(=O)c1c(C)[nH]c(C2=NNC(=Nc3ccc(OCC)cc3)SC2)c1C	35.3	-	-	-	-	-	-
CCOC(=O)Nc1ccc2c(c1)N(C(=O)CCN(CC)CC)c1ccccc1S2=O (configuration not stated)	31	-	.	-	-	-	-
CC1CN(Cc2cc(=O)oc3cc(O)c(Cl)cc23)CC(C)O1 (configuration not stated)	-	-	.	-	-	.	.
COCCN(CCOC)Cc1c(O)ccc2c1O/C(=C\c1ccco1)C2=O	23	-	.	-	-	43	46
Cc1ccc(CSc2ccc(S(=O)(=O)N3CCCC3)cn2)cc1	-	-	.	-	-	.	.
SMILES	NOD2-RIPK2 inh	IDE cell activ	TLR4 MyD88 comp	TLR9-MyD88 inh	IDE inh	NOD2 RIPK2 conf	BLA counter
O=C(CSc1ccc(-c2nc3ccccc3[nH]2)cn1)Nc1ccc(S(=O)(=O)N2CCCC2)cc1	-	-	-	-	-	.	.
Nc1nc(NCCO)nc(N2CCCCCC2)c1[N+](=O)[O-]	-	-	.	-	-	.	.
COCCn1c(=O)[nH]c2cc(C(=O)Nc3nnc(C)s3)ccc21	94	-	.	-	-	-	-
CC(C)C(=O)N1CCN(c2ccc(NC(=O)c3ccc([N+](=O)[O-])o3)cc2Cl)CC1	26	-	-	-	.	23	-
CCN1CCN(C(=O)CN2C(=O)COc3ccc(C)cc32)CC1	-	-	.	-	-	.	.
O=C(NCc1cccnc1)/C(=C\c1ccc(-c2cccc(Cl)c2)o1)S(=O)(=O)c1ccccc1	35	-	-	-	-	48	-
CC1CC(=O)Nc2ccccc2N1C(=O)COc1cc(Cl)ccc1Cl (configuration not stated)	-	-	.	-	-	.	.
Cc1ccccc1N1C(=O)CC(Sc2nnc(-c3ccccc3)o2)C1=O (configuration not stated)	43	-	-	-	-	34	-
CCCC1=NN2C(=N)/C(=C\c3cc(C)n(Cc4ccccc4)c3C)C(=O)N=C2S1	-	-	.	-	-	.	.
c1ccc(-c2sc3ccccc3c2-c2ccc(OCCN3CCCC3)cc2)cc1	23	-	.	-	-	-	-
CS(=O)(=O)Nc1ccc(-c2ccc3nccn3c2)cc1	-	.	.	.	.	.	.
N#C/C(=C\c1ccc(Sc2nc3ccccc3[nH]2)o1)c1ccccc1	-	-	-	-	-	.	.
O=C(NN=Cc1c(O)ccc2ccccc12)c1ccncc1	28	-	.	-	.	27	21
CC(C)OC(=O)N(C)C[C@@H]1OCc2cnnn2CCCC(=O)N([C@H](C)CO)C[C@H]1C	-	.	.	-	.	.	.
COCCNC(=S)N/N=C/c1ccc(-c2ccc([N+](=O)[O-])cc2)o1	30.8	-	.	-	-	44.4	47.4
CCOc1ccc2nc3ccc4[nH]onc4c3c2c1	33.7	-	33.8	-	-	28.1	37.4
Cc1ccc(NC(=O)CN(C)C(=O)CSc2nc3ccccc3c(=O)n2Cc2ccco2)cc1	21	-	-	-	-	-	16
COc1ccc2c(c1OC)c(=O)n1c3ccc(OC(C)C(=O)NCCCN4CCOCC4)cc3c3ccnc2c31 (configuration not stated)	21.1	-	.	-	-	-	-
O=C(c1ccc(Cl)cc1)N1CCN(C(=O)C2CCCCC2)CC1	-	-	.	-	-	.	.
COc1ccc(/C=C2\SC(=S)N(c3cccnc3)C2=O)cc1	-	-	.	-	-	.	.
Cc1ccc(CNC(=O)c2cccc3c2C(=O)c2ccc(N4CCOCC4)cc2S3(=O)=O)cc1	-	-	.	-	-	.	.
COc1ccc(-c2cc(C(=O)NC3CCCCC3)no2)cc1OC	57.6	-	.	-	-	-	-
CCCc1nnc(NC(=O)c2nc(S(=O)(=O)Cc3ccc(C)cc3)ncc2Cl)s1	32.4	-	.	-	-	29.9	17.9
Cc1cc(NC(=O)CSc2nnc(-c3ccccc3Cl)o2)no1	47	-	.	-	-	-	-
CC(=O)Nc1ccc2c(c1)C(=O)c1ccccc1C2=O	-	-	-	-	-	.	.
CCNC1=C(Cl)C(=O)c2ccccc2C1=O	-	-	-	-	-	.	.

Screening data: PubChem BioAssay, The Scripps Research Institute Molecular Screening Center
